Bead autofluor: counter-screen for toxin protease inhibitors: compound fluorescence; fluorescence intensity (test concentration not listed); 360,000 tested, 3.1% active; compound autofluorescence counterscreen, microsphere flow cytometry; active compounds read high; AID 624483; in the data active = fluorescence intensity above about 16000; inconclusive = no clear call, values can overlap the other calls
BoNT-F LC inh: blocks Botulinum neurotoxin F light chain protease; Multiplex microsphere protease cleavage assay, flow cytometry; inhibition, % at 10 µM; 360,000 tested, 0.22% active; AID 588497; in the data active = inhibition above about 35%, passing the limit was not always enough; inconclusive = no clear call, values can overlap the other calls; note: plate controls were buffer without enzyme for full effect and enzyme alone for no effect
Anthrax LF prot: blocks Bacillus anthracis lethal factor protease; P15917; multiplex microsphere protease cleavage assay, LF; inhibition, % at 10 µM; 360,000 tested, 0.12% active; note: plate controls were buffer without enzyme for full effect and enzyme alone for no effect
BoNT-A LC inh2: inhibitors of Botulinum neurotoxin A light chain protease | inhibition, % at 10 µM | multiplex microsphere protease substrate cleavage, flow cytometry | 360,000 tested, 0.17% active; note: plate controls were buffer without enzyme for full effect and enzyme alone for no effect
BJeLR viability: kills HRASV12-expressing BJeLR cells | BJeLR (HRASV12) viability, CellTiter-Glo ATP luminescence, 48 h | inhibition, % (no concentration beside the values) | 300,000 tested, 0.17% active; in the data active = inhibition above about 50%; inconclusive = no clear call, values can overlap the other calls
* hit, by the source's call; ? = inconclusive; · = no result shown. Rows were chosen to be rich in hits. Some 3.5% of all compounds tested hit in one or more screens of this group. Cut-off read from the data, not from the text of the source, unless noted: active = inhibition above about 30%; inconclusive = no clear call, values can overlap the other calls; inactive = below that.

SMILES | Bead autofluor | BoNT-F LC inh | Anthrax LF prot | BoNT-A LC inh2 | BJeLR viability
CC(=O)Nc1ccc(Cl)c(C(N)=O)c1 | 19829* | -2 | 0 | -1 | 5
CCOC(=O)c1nn(-c2ccc(F)cc2)cc1O | 3932 | -1 | 2 | 0 | 8
Cn1ncc2c(N3CCN(c4ccc(Cl)c(Cl)c4)CC3)ncnc21 | 4188 | 0 | -3 | -1 | 24
OC1C2COC(O2)C2OC(c3ccccc3)OC12 (configuration not stated) | 5011 | -6 | 6 | 0 | ·
Cc1ccc(NC(=O)C2CCN(S(=O)(=O)c3ccc(F)cc3)CC2)cc1 | 23704* | -4 | -1 | -1 | 6
CC1CCC2C(=O)N(c3cccc(OS(=O)(=O)c4ccccc4)c3)C(=O)C2C1 (configuration not stated) | 2568 | -1 | -3 | 0 | -1
CCc1ccc(N2C(=O)c3sc4nnc(C)c(=O)n4c3C2=O)cc1 | 20580* | 7 | -1 | 3 | -4
COc1ccc(CCNC(=O)c2cccc(-n3cnnn3)c2)cc1 | 3683 | -2 | -5 | 0 | ·
COC(=O)C(C)n1cnc2c(nnn2-c2ccc(C)cc2)c1=O (configuration not stated) | 4765 | -3 | -7 | -1 | -6
CC(C)(C)C(=O)OCc1cn(-c2ccccc2)nn1 | 9925 | -1 | 2 | 0 | 10
CCCCN(CCCC)S(=O)(=O)c1ccc(NC(=O)CN2CCOCC2)cc1 | 20756* | 4 | 1 | 5 | 2
CN(C)/C=C1\C(=O)N(c2ccc(Cl)cc2)CS1(=O)=O | 23839* | -2 | -1 | -1 | -6
COC(=O)c1[nH]c2cc(C)ccc2c1NC(=O)CN1CCOCC1 | 5493 | -1 | -3 | -1 | 2
CCCN(C)C1CN(Cc2cn(Cc3ccccc3)nn2)S(=O)(=O)C1 (configuration not stated) | 5735 | 6 | -2 | 1 | ·
CCC(=O)N1CCc2cc(S(=O)(=O)NCCC(=O)NCc3ccccc3OC)ccc21 | 6100 | 3 | 0 | 0 | 0
Cn1c(C(C(=O)NCC2CCCO2)N(C(=O)Cn2nnc3ccccc32)C2CCCCC2)nc2ccccc21 (configuration not stated) | 21506* | -1 | 0 | -2 | -9
CCCn1c(SCC(=O)NCCc2ccc(OC)c(OC)c2)nc2c1c(=O)n(C)c(=O)n2C | 18189* | 4 | -2 | 4 | -10
O=S1(=O)C=C(Sc2nc3ccccc3s2)c2ccccc21 | · | · | · | · | 56*
Cc1cc(C)cc(NC(=O)CCNS(=O)(=O)c2ccc3c(c2)oc(=O)n3C)c1 | 12998 | 14 | -8 | ? | 13
Cc1nc(CN(C)c2ncnc3ccc(-c4ccc5c(c4)OCO5)cc23)cs1 | 4121 | -1 | -1 | 0 | ·
N=c1oc2ccc3ccccc3c2cc1-c1nc(-c2ccccc2)cs1 | 7671 | 23 | 32* | 34* | 8
CC1CN(CCc2ccccc2)c2nc3c(c(=O)n(C)c(=O)n3C)n2C1 (configuration not stated) | 4459 | -6 | -2 | 0 | -7
O=c1[nH]nc(Cc2ccc([N+](=O)[O-])cc2)c2ccccc12 | 3456 | -4 | 4 | 0 | -9
O=C(NC1CCN(Cc2ccc(Cl)cc2)CC1)c1cn(-c2ccccc2)nc1-c1cccnc1 | 21980* | 7 | -9 | 0 | ·
CC1(C)CC(=O)c2ccc(OCc3ccc([N+](=O)[O-])cc3)cc2O1 | ? | -14 | 2 | -4 | -18
SMILES | Bead autofluor | BoNT-F LC inh | Anthrax LF prot | BoNT-A LC inh2 | BJeLR viability
Cc1c(C(=O)N(Cc2ccc(N(C)C)cc2)C2CCS(=O)(=O)C2)oc2ccccc12 (configuration not stated) | 4424 | -6 | -8 | -1 | 4
CCOC(=O)c1c(C)c(C(=O)OCC)n(C)c1C | 3832 | 11 | -5 | 2 | 12
COc1ccc(/C=N/n2c(C)nc3sc(C)c(C)c3c2=O)cc1 | 3518 | 38* | ? | 8 | 2
COc1ccc(NC(=O)CSc2nc(O)c(Cc3ccccc3)c(=O)[nH]2)cc1 | 23050* | 1 | -1 | ? | 5
Cc1cc2c(c(Sc3ccccc3)n1)C(=O)OC2 | 24407* | -2 | -4 | -2 | 0
Cc1ccc(-c2csc(=S)n2CC(=O)OCC(=O)NC(C)C(C)C)cc1 (configuration not stated) | 16450* | 0 | -2 | 0 | 4
COC(=O)Cc1c(C)c2ccc(OC(C)C)cc2oc1=O | 4642 | -3 | 1 | 0 | -9
CCOC(=O)Nc1ccc(S(=O)(=O)Nc2nc(C)cc(C)n2)cc1 | 24252* | -6 | 0 | -4 | 2
NS(=O)(=O)c1cc(C(=O)N2CCc3ccccc32)c(Cl)cc1Cl | 18762* | 1 | -4 | 3 | 5
COc1ccc(CCNC(=O)c2ccc(CS(=O)(=O)c3ccc(C)cc3)o2)cc1OC | 4495 | 0 | 7 | 0 | 7
Cc1nc(NC(=O)c2oc3ccccc3c2C)sc1C(=O)N(C)C | 24342* | -3 | -6 | -2 | 5
COc1cccc(OC)c1C(=O)Nc1cccc2c1CCCC2 | 3711 | 11 | -4 | -1 | -1
O=C(Nc1ccn(Cc2c(F)c(F)cc(F)c2F)n1)c1ccc(COc2ccccc2Cl)cc1 | 9130 | -31 | -2 | -1 | 7
CCn1c(SCC(=O)N2CCCc3ccccc32)nc2c1c(=O)n(C)c(=O)n2C | 22886* | 0 | 0 | ? | -8
O=C(O)Cn1nc2ccccc2n1 | 22940* | -3 | -4 | ? | 3
CCOC(=O)C1=C(Cn2cnc3ccccc32)NC(=O)NC1c1ccc(Cl)cc1 (configuration not stated) | 9511 | -9 | -1 | 0 | -11
CCC(Sc1nc2sc(C(=O)OC)c(C)c2c(=O)n1N)C(=O)N(CC)CC (configuration not stated) | 21202* | 1 | -6 | 2 | 0
O=C(OCc1ccccc1Cl)c1cccnc1Cl | 21281* | -2 | -3 | -3 | -19
CC(C)Sc1ncnc2c1oc1ccccc12 | 23211* | 0 | -1 | 0 | 9
Cc1ccc(OCc2nc(-c3ccccc3)no2)c(C)c1 | · | · | · | · | 3
Cn1c(=O)c(=O)n(C)c2cc(S(=O)(=O)N3CCCCC3)ccc21 | 23051* | -1 | -1 | 0 | -1
CC(C)CC(C(=O)NCC1CCCO1)N(C(=O)Cn1nnc(-c2ccc(F)cc2)n1)c1cccc(C(F)(F)F)c1 (configuration not stated) | 23362* | -2 | -1 | ? | 0
COc1ccc(OC)c(NC(=O)COc2coc(CN3CCc4ccccc43)cc2=O)c1 | · | · | · | · | 1
O=C(Nc1ccc(S(=O)(=O)N2CCCC2)cc1)C1CC(=O)N(c2ccc(F)cc2)C1 (configuration not stated) | 5598 | 4 | -2 | 0 | 3
O=C(Cn1cnnn1)OCC(=O)c1ccc(Cl)s1 | 22766* | 1 | 1 | 2 | -3
CSc1cccc(NC(=O)CNC(=O)C2CCCCC2)c1 | 6291 | -5 | -2 | 0 | 4
COC(=O)c1nn(-c2ccc(OC)cc2)ccc1=O | 3663 | -3 | 0 | 0 | -9
CCOC(=O)c1c(C)c(C(=O)NCc2cccs2)c(C)n1C | 17882* | -9 | -7 | -8 | 2
COC(C[C@@H]1O[C@H]1[C@H](O)[C@@H](C)OCc1ccccc1)OC | · | · | · | · | 0

Assay outcomes deposited in PubChem by several laboratories.
